Measured values taken from PubChem BioAssay (Tox21).
Results filed as inconclusive are left out. A call without a number means that no potency is given here. The source made the active and inactive calls. Unless noted, the call rests on the fitted dose curve; in most records, active means well fitted curve in the direction sought with a large enough effect in the repeat runs; inconclusive means weak or mixed curves; inactive means no such curve, though single readings can be large; an effect the other way counts as inactive or inconclusive.

How the values were obtained:
[1] = qHTS assay for small molecules that induce genotoxicity in human embryonic kidney cells expressing luciferase-tagged ATAD5 (AID 651632); further: nearly all actives have a fitted effect of over 15% in size
Method in brief: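 HEK293T cells carrying a luciferase reporter tagged to ATAD5 were exposed to compound or DMSO vehicle for 16 hr at 37C, 5% CO2. Amplite was added, and after 30 min at room temperature luciferase activity was read as a marker of ATAD5 induction.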

[2] = qHTS assay for small molecule agonists of the p53 signaling pathway - cell viability (AID 651633; calls by dose curve; further: nearly all actives have a fitted effect of over 30% in size; further: potency means the concentration at half of the fitted maximal effect)
Method in brief: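 p53RE-bla cells were treated with compound for 16 hours at 37 C. Cytotoxicity was then measured as CellTiter-Glo luminescence after 30 min at room temperature.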

[3] = qHTS assay for small molecules that induce genotoxicity in human embryonic kidney cells expressing luciferase-tagged ATAD5 - cell viability (AID 651634; calls by dose curve; further: nearly all actives have a fitted effect of over 25% in size)
Method in brief: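 HEK293T cells expressing luciferase-tagged ATAD5 were exposed to compound or DMSO for 15.5 hr at 37C, 5% CO2. Viability was then read as live-cell protease activity by CellTiter-Fluor fluorescence after 30 min at 37C.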

[4] = qHTS assay for small molecule disruptors of the mitochondrial membrane potential - cell viability (AID 720634; calls by dose curve;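 further: human HepG2 liver cancer cells; nearly all actives have a fitted effect of over 20% in size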)
Method in brief: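 HepG2 cells seeded overnight at 37 C, then exposed to compound or DMSO for 1 hr at 37 C, 5% CO2. m-MPI dye added, then CellTiter-Glo for 30 min at room temperature; viability read as ATP luminescence.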

[5] = qHTS assay for small molecule disruptors of the mitochondrial membrane potential (AID 720635); further: potency means the concentration at half of the fitted maximal effect
Method in brief: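 HepG2 cells exposed to compound 1 hr at 37C, then Mito-MPS dye 30 min. Ratio read of aggregate (540/590 nm) versus monomer (490/535 nm) fluorescence.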

[6] = qHTS assay to test for compound auto fluorescence at 590 nm (red) in HepG2 cells (AID 720674)
Method in brief: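 Seeding: 2,000 HepG2 cells/well, MEM/10% FBS, overnight 37 C. Dosing: compound vs DMSO. Incubation: 1 hr, 37 C, 5% CO2. Read: fluorescence 540 ex/590 em, Rose Bengal sodium as red reference.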

[7] = qHTS assay to test for compound auto fluorescence at 535 nm (green) in HepG2 cells (AID 720675)
[8] = qHTS assay to test for compound auto fluorescence at 460 nm (blue) in HEK293 cells (AID 720678)
Method in brief: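 HEK293 cells (2,000 per well, medium with 10% dialyzed FBS) attached for 4-5 hr at 37C, then received compound and stood overnight at 37C, 5% CO2. Blue fluorescence was read at Ex/Em 405/460 nm and expressed relative to triamterene.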

[9] = qHTS assay to test for compound auto fluorescence at 535 nm (green) in HEK293 cells (AID 720680)
[10] = qHTS assay to test for compound auto fluorescence at 460 nm (blue) in HEK293 cell free culture (AID 720681)
Method in brief: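 Compounds were added to cell-free DMEM with 10% FBS and fluorescence read directly. The blue channel used 405 nm excitation and 460 nm emission, with triamterene as the reference fluorophore.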

[11] = qHTS assay to test for compound auto fluorescence at 535 nm (green) in HEK293 cell free culture (AID 720682)
Method in brief: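 DMEM + 10% FBS, cell-free; cpd or DMSO pinned in; Ex485/Em535 read; output as fluorescein-equivalent signal.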

[12] = qHTS assay to test for compound auto fluorescence at 590 nm (red) in HEK293 cell free culture (AID 720683)
Method in brief: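 Cell-free wells of DMEM with 10% FBS received compound, and intrinsic fluorescence was read at excitation/emission 540/590 nm. Values expressed as equivalence to Rose Bengal sodium.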

[13] = qHTS assay to test for compound auto fluorescence at 590 nm (red) in HepG2 cell free culture (AID 720684)
Method in brief: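 Compound was pinned into wells holding MEM with 10% FBS and no cells, and red fluorescence was read at Ex/Em 540/590 nm. Signal is expressed as auto fluorescence equivalency relative to Rose Bengal sodium.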

[14] = qHTS assay to test for compound auto fluorescence at 460 nm (blue) in HepG2 cell free culture (AID 720685)
Method in brief: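 Compound (23 nL) or DMSO pinned into cell-free MEM with 10% FBS; blue fluorescence read at 405/460 nm excitation/emission, expressed as auto-fluorescence equivalency to triamterene.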

[15] = qHTS assay to test for compound auto fluorescence at 535 nm (green) in HepG2 cell free culture (AID 720686)
[16] = qHTS assay to test for compound auto fluorescence at 460 nm (blue) in HepG2 cells (AID 720687)
Method in brief: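 HepG2 cells in MEM with 10% FBS, attached overnight at 37 C, were exposed to compound or DMSO for 1 hr at 37 C, 5% CO2. Blue fluorescence was read at 405/460 nm, with triamterene as reference fluorophore.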

[17] = molecular target: Glucocorticoid receptor (Homo sapiens) (UniProt P04150); experiment: qHTS assay to identify small molecule agonists of the glucocorticoid receptor (GR) signaling pathway (AID 720691; active means well fitted activation curve with a large enough effect in the signal ratio in the repeat runs, not every such curve was filed as active; the % refers to the signal ratio); details: GR-bla HeLa, beta-lactamase reporter ratio, 18 h; activation: at 62.4 µM (top of the series)
Glucocorticoid receptor (Homo sapiens), sequence (P04150 whole entry, looked up): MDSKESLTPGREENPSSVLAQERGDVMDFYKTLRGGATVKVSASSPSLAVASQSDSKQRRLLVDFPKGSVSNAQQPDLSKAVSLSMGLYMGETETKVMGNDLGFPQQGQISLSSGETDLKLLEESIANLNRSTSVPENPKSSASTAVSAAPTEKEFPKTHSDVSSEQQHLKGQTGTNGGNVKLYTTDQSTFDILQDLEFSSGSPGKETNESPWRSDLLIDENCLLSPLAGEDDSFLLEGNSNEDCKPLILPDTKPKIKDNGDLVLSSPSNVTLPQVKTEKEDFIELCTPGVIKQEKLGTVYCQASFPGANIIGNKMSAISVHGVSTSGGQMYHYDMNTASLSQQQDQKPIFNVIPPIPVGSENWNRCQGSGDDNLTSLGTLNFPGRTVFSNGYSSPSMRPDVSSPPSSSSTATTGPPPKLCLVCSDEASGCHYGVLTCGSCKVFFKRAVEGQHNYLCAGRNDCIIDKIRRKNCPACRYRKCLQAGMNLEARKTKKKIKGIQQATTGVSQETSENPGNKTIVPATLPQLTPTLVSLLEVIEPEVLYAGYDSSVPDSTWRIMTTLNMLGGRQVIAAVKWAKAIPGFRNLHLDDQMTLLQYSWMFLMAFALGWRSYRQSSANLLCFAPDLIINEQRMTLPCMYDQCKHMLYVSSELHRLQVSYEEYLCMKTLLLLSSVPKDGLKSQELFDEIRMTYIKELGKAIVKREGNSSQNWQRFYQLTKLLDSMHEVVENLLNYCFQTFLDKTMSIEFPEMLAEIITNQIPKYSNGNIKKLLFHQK
Method in brief: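 GR-bla HeLa cells (beta-lactamase reporter under glucocorticoid response element) were plated 4 h at 37 C/5% CO2, given compounds in DMSO, and incubated 18 h at 37 C. LiveBLAzer B/G FRET substrate was added for 2 h at room temperature, then fluorescence intensity read.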

[18] = molecular target: Glucocorticoid receptor (Homo sapiens) (UniProt P04150); experiment: qHTS assay to identify small molecule antagonists of the glucocorticoid receptor (GR) signaling pathway (AID 720692; active means well fitted inhibition curve with a large enough effect in the signal ratio in the repeat runs, not every such curve was filed as active; the % refers to the signal ratio)
Method in brief: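 GR-bla HeLa cells (beta-lactamase reporter under glucocorticoid response element) were pre-plated 4 h at 37 C, treated with compounds plus 5 nM dexamethasone (final) for 18 h, then read by LiveBLAzer B/G FRET fluorescence after 2 h.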

[19] = qHTS assay to test for compound auto fluorescence at 590 nm (red) in HEK293 cells (AID 720679)
Method in brief: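 HEK293 cells (2,000/well, medium with 10% dialyzed FBS) attached for 4-5 hr at 37C, received 23 nL compound and were incubated overnight at 37C, 5% CO2. Red fluorescence was then read at 540/590nm Ex/Em, referenced to Rose Bengal sodium.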

| Compound | Potency [1] | Potency [2] | Potency [3] | Potency [4] | Potency [5] | Potency [6] | Potency [7] | Potency [8] | Potency [9] | Potency [10] | Potency [11] | Potency [12] | Potency [13] | outcome [14] | Potency [15] | outcome [16] | Potency [17] | Potency [18] | Potency [19] |
| --- | --- | --- | --- | --- | --- | --- | --- | --- | --- | --- | --- | --- | --- | --- | --- | --- | --- | --- | --- |
| CCOC(=O)[C@@H](N)CS | inactive | inactive | inactive | inactive | inactive | inactive | inactive | inactive | inactive | inactive | inactive | inactive | inactive | inactive | inactive | inactive | inactive | inactive |  |
| CN(CCO)CC(O)Cn1cnc2c1c(=O)n(C)c(=O)n2C (centres undefined) (tested in a mixture with another compound) | inactive | inactive | inactive | inactive | inactive | inactive | inactive |  | inactive | inactive | inactive | inactive | inactive | inactive | inactive | inactive |  |  | inactive |
| O=C(O)[C@@H](O)[C@H](O)[C@H](O)[C@@H](O)C(=O)O (tested in a mixture with another compound) | inactive | inactive | inactive | inactive | inactive | inactive | inactive | inactive | inactive | inactive | inactive | inactive | inactive |  | inactive | inactive |  |  | inactive |
| CC(=O)Nc1ccc(OC(=O)c2ccccc2O)cc1 | inactive | inactive | inactive | inactive | 26.6 µM (active) | inactive | inactive |  | inactive | inactive | inactive | inactive | inactive | inactive | inactive | inactive |  |  | inactive |
| CCCCCCCCCCCCCCCCCC(=O)OC[C@@H](O)[C@H]1OC[C@H](O)[C@H]1O | inactive | inactive | inactive | inactive | inactive | inactive | inactive |  | inactive | inactive | inactive | inactive | inactive | inactive | inactive | inactive | inactive | inactive | inactive |
| COc1ccc2cc([C@H](C)CO)ccc2c1 | inactive | inactive | inactive | inactive | inactive | inactive | inactive | inactive | inactive | inactive | inactive |  | inactive | inactive | inactive | inactive | inactive | inactive | inactive |
| CS(=O)(=O)OCC(O)C(O)COS(C)(=O)=O (centres undefined) | inactive | inactive | inactive | inactive | inactive | inactive | inactive |  | inactive | inactive | inactive | inactive | inactive |  | inactive | inactive | inactive | inactive | inactive |
| FC(F)(F)C(F)(F)C(F)(F)C(F)(F)C(F)(F)C(F)(F)F | inactive | inactive | inactive | inactive | inactive | inactive | inactive | inactive | inactive | inactive | inactive | inactive |  | inactive | inactive | inactive | inactive |  | inactive |
| CN=C(NC)NCc1ccccc1 | inactive | inactive | inactive | inactive | inactive | inactive | inactive | inactive | inactive | inactive | inactive | inactive |  |  | inactive | inactive | inactive | inactive | inactive |
| CCCCC(O)c1ccccc1 (centres undefined) | inactive | 26.6 µM (active) | inactive | inactive | inactive | inactive | inactive | inactive | inactive | inactive | inactive | inactive | inactive | inactive | inactive | inactive | inactive | inactive | inactive |
| CC1(C)N=C(N)N=C(N)N1c1ccc(Cl)cc1 | inactive | 5.96 µM (active) | inactive | inactive | inactive | inactive | inactive | inactive | inactive | inactive | inactive | inactive | inactive |  | inactive | inactive | inactive | inactive |  |
